Assay results from PubChem BioAssay AID1159580 (chemical genetic matrix, 2015).
“And” between values parts separate entries of the source, which are not always exact repeats. Equal values may be shown once. The campaign covered roughly 5,500 compounds. About 2,000 (36%) were called active. Another 18% or so got no clear call; they are omitted. Cut-off read from the data, not from the text of the source: active = normalized growth mostly below about 0.91 (no sharp cut-off); inconclusive = no clear call, values can overlap the other calls; inactive = mostly above about 0.92. The list shows a part of the results.

Assay: chemical genetic growth profiling, strain panel (AID 1159580);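 note: tested at 20 µM; growth read once vehicle control cultures reached saturation at 30 °C; 1 = growth at the plate median or of vehicle wells; lower values mean less growth of the strain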
Details: S. cerevisiae deletion strains, growth OD

Measured: normalized growth

CC(=O)CCCCn1c(=O)c2c(ncn2C)n(C)c1=O
inactive: locus YAL013W, strain DEP1, active compounds read low 1.02 | locus YAL021C, strain ccr4, active compounds read low 1.01 | locus YAL026C, strain drs2, active compounds read low 1.01 | locus YAL030W, strain snc1, active compounds read low 1.01 | locus YAL040C, strain CLN3, active compounds read low 1 | locus YBL061C, strain skt5, active compounds read low 1.01 | locus YBR009C, strain hhf1, active compounds read low 1.02 | locus YBR021W, strain FUR4, active compounds read low 0.991 | locus YBR023C, strain chs3, active compounds read low 1.01 | locus YBR171W, strain sec66, active compounds read low 1.04 | locus YBR229C, strain ROT2, active compounds read low 1.02 | locus YBR231C, strain swc5, active compounds read low 1.03 | locus YBR279W, strain paf1, active compounds read low 1 | locus YCL011C, strain gbp2, active compounds read low 1.01 | locus YCL016C, strain dcc1, active compounds read low 1.01 | locus YCL029C, strain bik1, active compounds read low 1.01 | locus YCL061C, strain MRC1 (second series), active compounds read low 1.01 | locus YCL061C, strain MRC1, active compounds read low 1.01 | locus YCL069W, strain vba3, active compounds read low 1 | locus YCR088W, strain abp1, active compounds read low 1.01 | locus YDL005C, strain med2, active compounds read low 1.01 | locus YDL035C, strain GPR1, active compounds read low 1.01 | locus YDL040C, strain nat1, active compounds read low 1.01 | locus YDL074C, strain BRE1, active compounds read low 1.04 | locus YDL101C, strain DUN1, active compounds read low 1.02 | locus YDL185W, strain tfp1, active compounds read low 0.999 | locus YDL192W, strain arf1, active compounds read low 1 | locus YDR001C, strain nth1, active compounds read low 1.01 | locus YDR069C, strain doa4, active compounds read low 1.03 | locus YDR101C, strain arx1, active compounds read low 1.01 | locus YDR137W, strain rgp1, active compounds read low 1.03 | locus YDR150W, strain NUM1, active compounds read low 1.02 and 0.998 | locus YDR159W, strain sac3, active compounds read low 1.03 | locus YDR162C, strain NBP2, active compounds read low 1.01 | locus YDR195W, strain ref2 1.02 | locus YDR297W, strain sur2, active compounds read low 1.01 | locus YDR318W, strain mcm21, active compounds read low 0.993 | locus YDR334W, strain swr1, active compounds read low 1.02 | locus YDR335W, strain msn5, active compounds read low 1.01 | locus YDR363W, strain ESC2, active compounds read low 1 | locus YDR388W, active compounds read low 0.999 | locus YDR392W, strain spt3, active compounds read low 1.02 | locus YDR502C, strain sam2, active compounds read low 1.01 | locus YEL003W, strain gim4, active compounds read low 1.01 | locus YEL037C, strain rad23, active compounds read low 1.01 | locus YEL061C, strain CIN8 (second series), active compounds read low 1.01 | locus YEL061C, strain CIN8, active compounds read low 1.01 | locus YER002W, strain NOP16, active compounds read low 1.03 | locus YER015W, strain faa2, active compounds read low 1.02 | locus YER016W, strain bim1, active compounds read low 1.01 | locus YER110C, active compounds read low 0.992 | locus YER111C, strain swi4, active compounds read low 1.03 | locus YER155C, strain BEM2 (second series), active compounds read low 1.02 | locus YER155C, strain BEM2, active compounds read low 1.01 | locus YER167W, strain BCK2, active compounds read low 1 | locus YFR010W, strain ubp6, active compounds read low 1.01 | locus YGL078C, strain dbp3, active compounds read low 1.01 | locus YGL086W, strain mad1, active compounds read low 1.01 | locus YGL167C, strain pmr1, active compounds read low 1.02 | locus YGL173C, strain kem1, active compounds read low 1.02 | locus YGL227W, strain vid30, active compounds read low 1.01 | locus YGL240W, strain doc1, active compounds read low 1.03 | locus YGL248W, strain PDE1, active compounds read low 1.03 | locus YGL253W, strain hxk2, active compounds read low 1.02 | locus YGR078C, strain PAC10, active compounds read low 1.02 | locus YGR135W, strain pre9, active compounds read low 0.967 | locus YGR229C, strain SMI1, active compounds read low 1.02 | locus YGR252W, strain gcn5, active compounds read low 0.983 | locus YHR013C, strain ard1, active compounds read low 1.04 | locus YHR027C, strain rpn1, active compounds read low 1.02 | locus YHR030C, strain SLT2, active compounds read low 1.02 and 0.994 | locus YHR079C, strain IRE1 (second series), active compounds read low 1.01 | locus YHR079C, strain IRE1, active compounds read low 0.99 | locus YHR094C, strain hxt1, active compounds read low 0.995 | locus YHR129C, strain ARP1, active compounds read low 1.02 | locus YHR142W, strain chs7, active compounds read low 1.01 | locus YHR200W, strain rpn10, active compounds read low 1 | locus YIL066C, strain RNR3, active compounds read low 1.03 | locus YIL073C, strain SPO22, active compounds read low 0.971 | locus YIL125W, strain kgd1, active compounds read low 0.999 | locus YIR030C, strain dcg1, active compounds read low 1.01 | locus YJL092W, strain hpr5, active compounds read low 1.01 | locus YJL095W, strain BCK1 (second series), active compounds read low 1 | locus YJL095W, strain BCK1, active compounds read low 1.03 and 0.986 | locus YJL115W, strain asf1, active compounds read low 1.01 | locus YJL129C, strain trk1, active compounds read low 1.03 | locus YJL134W, strain LCB3, active compounds read low 1 | locus YJL154C, strain vps35, active compounds read low 1.01 | locus YJL164C, strain tpk1, active compounds read low 1.02 | locus YJL166W, strain qcr8, active compounds read low 1.01 | locus YJL168C, strain set2, active compounds read low 0.99 | locus YJL187C, strain SWE1 (second series), active compounds read low 1.03 | locus YJL187C, strain SWE1, active compounds read low 1.01 | locus YJR043C, strain POL32, active compounds read low 1.04
